Experimental data from PubChem BioAssay AID493170 (National Center for Advancing Translational Sciences (NCATS), 2011).
Inconclusive results are not listed. Entries that show only a call come without a potency. The source made the active and inactive calls. The call rests on the fitted dose curve; in most records, active means well fitted inhibition curve with a large enough effect; inconclusive means small, poorly fitted or top-dose-only effect, or effect the other way; inactive means flat fitted curve, though single readings scatter.

biological target: Ubiquitin carboxyl-terminal hydrolase 2 (Homo sapiens) (UniProt O75604); assay: Ub-rhodamine 110 based assay for inhibitors Ubiquitin-specific Protease USP2a; settings: USP2a Ub-rhodamine110 cleavage, fluorescence; series mostly up to 38.3 µM; further: nearly all actives have a fitted effect of over 50% in size
Outline: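 5 nM USP2a preincubated with compounds for 30 min at RT in 20 mM Tris-HCl pH 8.0, 2 mM CaCl2, 2 mM beta-mercaptoethanol, 0.05% CHAPS. Cleavage of 150 nM Ub-rhodamine 110 read kinetically (Ex 485/Em 531) for 7 min.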
Potency means the concentration at half of the fitted maximal effect.

Chain of Ubiquitin carboxyl-terminal hydrolase 2 (Homo sapiens) (O75604 whole entry, looked up): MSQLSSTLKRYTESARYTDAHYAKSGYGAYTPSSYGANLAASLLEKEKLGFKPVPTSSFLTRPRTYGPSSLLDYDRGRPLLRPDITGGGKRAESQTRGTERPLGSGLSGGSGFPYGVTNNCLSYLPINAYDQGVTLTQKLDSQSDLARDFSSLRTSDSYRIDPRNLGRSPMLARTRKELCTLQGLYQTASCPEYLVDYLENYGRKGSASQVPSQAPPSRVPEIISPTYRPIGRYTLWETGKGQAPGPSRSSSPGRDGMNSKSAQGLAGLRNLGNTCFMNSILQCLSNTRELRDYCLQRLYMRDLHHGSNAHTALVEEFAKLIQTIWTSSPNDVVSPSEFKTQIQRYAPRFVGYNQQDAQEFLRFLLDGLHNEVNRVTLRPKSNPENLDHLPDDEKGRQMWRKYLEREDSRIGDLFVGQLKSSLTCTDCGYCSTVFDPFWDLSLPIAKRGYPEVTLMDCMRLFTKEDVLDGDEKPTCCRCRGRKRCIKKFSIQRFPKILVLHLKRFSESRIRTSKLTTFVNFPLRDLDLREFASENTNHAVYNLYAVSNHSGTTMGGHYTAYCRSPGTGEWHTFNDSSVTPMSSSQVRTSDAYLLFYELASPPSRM

SMILES	Potency
COc1ccc(-c2[nH]ncc2/C=C(/C#N)C(=O)NC2CCCCC2)cc1	inactive
CCOC(=O)c1c(C)c(C(=O)O)n(C)c1C	inactive
C#CCOCCOCCOCCNc1nc(N2CCN(C(=O)CCCCCCCCCCNC(=O)[C@@H](CCC(=O)O)n3cc(CCCCCN)nn3)CC2)nc(N2CCN(C(=O)CCCCCCCCCCNC(=O)[C@H](CCCCN)n3cc(C[C@@H](C)CC)nn3)CC2)n1	inactive
COc1ccc(S(=O)(=O)NCCSCc2ccco2)cc1OC	10 µM (active)
Cc1cc(C)c2c(N=CN(C)C)c(C(=O)N3CCN(c4ncccn4)CC3)sc2n1	inactive
CC(C)C(=O)N=c1sc2cc(F)cc(F)c2n1C	inactive
Oc1ccccc1/C=N/Nc1ncc(Br)cn1	inactive
CCN(C[C@H]1N[C@@](CC)(C(=O)OC)[C@H]2C(=O)N(Cc3ccccc3)C(=O)[C@@H]12)C(=O)Nc1ccc(C)cc1	inactive
O=[N+]([O-])/C(C(Cl)=C(Cl)Cl)=C(\Sc1ccccc1)N1CCCCC1	inactive
O=C(CSc1nnc(SCc2ccccc2)s1)N/N=C/C=C/c1ccco1	6.31 µM (active)
CC(OC(=O)c1nsc(Cl)c1Cl)C(=O)NCc1ccco1 (centres undefined)	inactive
O=S(=O)(c1cc(Cl)ccc1Cl)N1CCNCC1	inactive
O=C(NC1CCCCC1)C(c1ccco1)N(Cc1ccco1)C(=O)c1ccco1 (centres undefined)	inactive
Cc1cc(C(=O)NCc2ccco2)on1	inactive
Cc1ccccc1C(=O)Nc1ccc2nc3n(c(=O)c2c1)CCC3	inactive
COC(=O)c1[nH]c2ccccc2c1NC(=O)CN1CCCc2ccccc21	inactive
COc1ccc(OCC(=O)NCCNC(=O)c2cccnc2)cc1	inactive
COc1cc(OC)cc(-c2c(C#Cc3ccsc3)c3cc(-c4ccc(OC)c(OC)c4)ccc3n2C)c1	inactive
CC(C)OCCCNC(=O)CN1C(=O)CC(C)(C)S(=O)(=O)c2ccccc21	inactive
O=C(N/N=C/c1ccc(-c2ccc(S(=O)(=O)Nc3ncccn3)cc2)o1)c1cc2ccccc2cc1O	4.47 µM (active)

SMILES	Potency
CN(c1ccccc1)S(=O)(=O)c1ccc(Cl)c(C(=O)NCCc2c[nH]c3ccccc23)c1	inactive
CCOc1ccccc1C(=O)Nc1nnc(C(C)C)s1	inactive
CC(=O)Nc1cc[n+](CC(=O)c2ccc(Cl)cc2)cc1	inactive
CCC(C)c1ccc(O)c(N)c1 (centres undefined)	inactive
COc1cc(C2C(C#N)=C(N)Oc3c2ccc2ccccc32)ccc1OCC(=O)Nc1cccc(C)c1 (centres undefined)	inactive
CCCCCCCCCCCCCCCC[N+](C)(C)CCN(Cc1ccc(OC)cc1)c1ncccn1	11.2 µM (active)
C[C@](N)(Cc1ccc(O)c(O)c1)C(=O)O	inactive
NC(=O)c1ncc(C(F)(F)F)cc1Oc1cccc(F)c1	inactive
Nc1ccc(C2=Nc3cccc4cccc(c34)N2)cc1	12.6 µM (active)
CC(=O)C1=C(O)C(=O)N(c2nnn(C)n2)C1c1cccs1 (centres undefined)	inactive
Cn1nnnc1Sc1ncnc2scc(-c3ccc4c(c3)OCO4)c12	inactive
COC(=O)c1ccc(CSc2ncnc3ccccc23)o1	inactive
C/C(Cn1nnc2ccccc21)=N\OC(=O)c1ccccc1C	inactive
COc1cc(C(=O)OCC(=O)Nc2c(F)c(F)c(F)c(F)c2F)cc(OC)c1OC	inactive
CC1CCCCC1NC(=O)CSCC(=O)O (centres undefined)	inactive
O=C(COC(=O)c1c2c(nc3ccccc13)/C(=C/c1ccco1)CC2)NC1CCCC1	3.55 µM (active)
Cc1ccc2oc(=O)c3cnn(CC(=O)NCCCOC(C)C)c3c2c1	inactive
FC(F)(F)C1=Nc2cccc3cccc(c23)N1	inactive
Cc1ccc(C2=N/C(=C\c3c(C)nn(-c4ccccc4)c3N3CCCC3)C(=O)O2)cc1	inactive
